Shiga toxin inh = A qHTS for Small Molecule Inhibitors of Shiga Toxin; Vero cells, Shiga toxin protein synthesis inhibition reporter; 290,000 compounds, 9.2% hits; inhibition, % at 38.7 µM; AID 2315, 2010; in the data active = inhibition mostly above about 28%, no sharp cut-off; inactive = mostly below about 43%; also: 0% is about no effect
Cycloheximide cs = Cycloheximide Counterscreen for Small Molecule Inhibitors of Shiga Toxin; cell reporter, cycloheximide protein synthesis inhibition counterscreen; max response, %; 300,000 compounds, 12% hits; in the data active = max response mostly above about 13%, no sharp cut-off; inactive = mostly below about 14%; also: read at 38.3 µM for the half of the compounds with a filed dose; 0% is about no effect
HCMV inh = qHTS Assay for inhibitors of the human cytomegalovirus (HCMV) | HFF cells, HCMV-luciferase reporter, 72 h; stronger effect = lower value | activity change, negative = inhibition, % at 57.5 µM | 410,000 compounds, 4.5% hits; in the data active = activity change below about -60%; inconclusive = no clear call, values can overlap the other calls; inactive = above about -39%; also: % is scaled to controls: 0 for no effect and ±100 for the full control effect
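Luciferase read-out from HCMV-luciferase-infected HFFs (MOI 1 PFU/cell) 72 h post infection at 37C; compounds added after 16 h cell attachment; activity normalized between buffer-only basal and Salinomycin (10uM) inhibitor controls.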
Pf growth 96h = Primary qHTS for delayed death inhibitors of the malarial parasite plastid, 96 hour incubation; P. falciparum luciferase reporter growth, 96 h; Potency, µM (titrated, usually from 28.7 µM), for the others: at the top dose activity change, negative = inhibition, usual class: inhibitors; 320,000 compounds, 6.9% hits; AID 504834, 2011; also: potency is read from the fitted curve at half-maximal effect; % is scaled to controls: 0 for no effect and ±100 for the full control effect
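Erythrocytes infected with luciferase-expressing P. falciparum were dispensed at 2% hematocrit and 0.05% parasitemia (final), then incubated with compounds 96 hours at 37 C in 5% CO2. Luminescence after detection reagent addition reported growth.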
Pf growth 48h = Primary qHTS for delayed death inhibitors of the malarial parasite plastid, 48 hour incubation. P. falciparum luciferase growth in erythrocytes, 48 h. Potency, µM (titrated, usually from 28.7 µM), for the others: at the highest dose activity change, negative = inhibition, most hits filed as inhibitors. 310,000 compounds, 5.9% hits; also: potency is read from the fitted curve at half-maximal effect; % is scaled to controls: 0 for no effect and ±100 for the full control effect
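Here the parasites carry a stable luciferase gene and grow inside erythrocytes in Albumax-based RPMI medium with compound for one erythrocytic cycle. Activity is scored as loss of luminescent signal.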
* hit, by the source's call; ? = inconclusive; nt = no result shown; + = active, no number; [ ] = remark or other dose. An excerpt weighted towards active compounds, which were near 20% of everything screened. Unless noted, calls follow the shape of the dose curve; as a rule, active = well fitted inhibition curve with a large enough effect; inconclusive = small, poorly fitted or top-dose-only effect, or another doubt; inactive = no such curve, though single readings can be large or run the other way.

SMILES	Shiga toxin inh	Cycloheximide cs	HCMV inh	Pf growth 96h	Pf growth 48h
N#C[C@@H]1[C@@H]2C(=O)N(c3ccc4c(c3)OCCO4)C(=O)[C@@H]2C2c3ccccc3C=CN21 (some centres undefined)	30*	16	nt	17%	?
Cc1ccc(NCc2ccccc2O)cc1	72*	30*	24	nt	3%
CCOCCCn1c(=N)c(C(=O)NCc2cccnc2)cc2c(=O)n3ccccc3nc21	nt	nt	-16	nt	nt
Cc1cccc(N2CCN(S(=O)(=O)c3cc(C(=O)Nc4ccc(Oc5ccccc5)cc4)ccc3F)CC2C)c1 (centres undefined)	nt	nt	-64*	nt	nt
Cc1ccc(C(=O)Nc2ccon2)cc1S(=O)(=O)N1CCCCCC1	34	15	-101*	?	nt
c1ccc(C2CCCN(Cc3nc(CC4CC4)no3)CC2)cc1 (centres undefined)	53*	16*	3	27%	?
CCCCNC(=O)CCCn1c(=O)c2ccccc2n(Cc2ccccc2C)c1=O	nt	nt	-10	nt	nt
O=C(C1CCCCC1)N1C[C@H](O)[C@@H](n2cc(-c3ccc(F)cc3)nn2)C[C@@H]1c1ccccc1	nt	nt	-12	nt	nt
CCOc1cccc(C(=O)Nc2ccccc2C(=O)N2CCN(C)CC2)c1	-8	0	-15	4.7µM*	2%
O=C(c1cccc(Cl)c1)N1CCC(=O)N(C(COCc2ccccc2)Cc2ccccc2)CC1 (centres undefined)	-16	-6	14	10µM*	?
COc1ccc2nc(C(F)(F)Cl)c(C#N)c(N)c2c1	13	11	-88*	2%	?
NC(=S)Cc1ccccc1Cl	-2	-1	44	65%	34%
Cc1ccc(-n2nc(C)c3c2OC(N)=C(C#N)C3c2cccs2)cc1 (centres undefined)	81	17*	85	6%	23%
COc1ccc(-c2cn(CCC(=O)O)c(=O)cn2)cc1	nt	nt	-13	nt	nt
Cc1ccc(OCCn2cc(C#N)c3ccccc32)cc1	15	1	-20	?	8.3µM*
c1cc(Nc2cccc3nccnc23)c2nccnc2c1	-9	-2	2	10%	-11%
c1ccc2sc(NCC3CCCO3)nc2c1 (centres undefined)	134*	38*	78	388%	213%
O=C(NNc1cc(C(F)(F)F)nc2ccccc12)Nc1cccc(Cl)c1	-5	-2	-4	?	-4%
CCc1ccc2nc(N3CCN(C)CC3)c(C#N)cc2c1	17*	22*	5	?	17%
Cc1cc(C(=O)N/N=C/c2cccc([N+](=O)[O-])c2)c(C)n1-c1ccccc1	87*	43*	-22	?	?
CCOc1ccc(C(=O)NCC(c2ccco2)N2CCOCC2)cc1 (centres undefined)	nt	nt	-12	21%	-24%
CCOC(=O)Nc1ccc2c(c1)nc(CN1CCCCC1)n2C	31	23*	nt	5%	1%
Cn1c(SCC(=O)Nc2nc(C(C)(C)C)cs2)nnc1C1CC1	33	-3	-25	31%	-3%
COc1ccc(C(=O)NN=C2CCCC2)cc1	8	+	-16	9.3µM*	-1%
Cn1c(=O)c(=O)n(C)c2cc(N3CCCC3)c(NC(=O)c3ccccc3Cl)cc21	nt	nt	-11	nt	nt
SMILES	Shiga toxin inh	Cycloheximide cs	HCMV inh	Pf growth 96h	Pf growth 48h
NC(=S)N1OC[C@@H]2COc3ccc4ccccc4c3[C@@H]21	21	-6	-67*	1%	-8%
CN(C)S(=O)(=O)N1CCN(CC(=O)Nc2ccc(Br)cc2)CC1	nt	-1	-2	5.2µM*	-10%
N#C/C(C(=O)NCc1ccco1)=C1/SC(Cc2ccc(Cl)cc2)C(=O)N1c1ccccc1 (centres undefined)	-26	18*	24	-31%	-21%
O=c1cc(-c2ccccc2)[nH]n1-c1ccccc1	nt	nt	-29	nt	nt
Cc1cc(N2CCOCC2)ccc1/C=C\[N+](=O)[O-]	-14	-11	-98*	-24%	14%
Cc1noc(C)c1C(=O)OCC(=O)Nc1c(F)cccc1F	7	8	72	24%	3%
COc1cc(/C=C/C(=O)Nc2ccc(C)cc2)cc(OC)c1OC	-5	-3	-38	?	-7%
CCCC1CCc2c(sc(N)c2C(N)=O)C1 (centres undefined)	-12	-3	-17	?	nt
COc1cccc(Oc2cn[nH]c2-c2ccc(OC)cc2O)c1	23	-1	-7	nt	8.3µM*
O=C(CN1CCN(c2ccccc2)CC1)Nc1ccccc1Cl	-9	-2	-33	-3%	-15%
CCOC(=O)C1CSCCS(=O)(=O)N1Cc1ccc(Br)cc1 (centres undefined)	nt	nt	-16	nt	nt
Cc1cccc(-c2nnc(SCC(=O)N3c4ccccc4CCc4ccccc43)n2C)c1	-13	-1	-70*	5%	?
O=C(CCSc1nc(-c2ccco2)cc(C(F)(F)F)n1)NCCN1CCOCC1	-16	1	32	0%	2%
O=C(NCc1cccnc1)c1cnc2n(c1=O)CCS2	10	3	32	nt	-2%
COc1ccc(-n2c(O)c(C(C)=NCc3ccco3)c(=O)[nH]c2=O)cc1	-8	4	5	?	-3%
COc1ccc(S(=O)(=O)N2CCN(CC(=O)Nc3cc(C(F)(F)F)ccc3Cl)CC2)cc1	-9	-3	nt	17%	4.7µM*
Cc1cccc(NS(=O)(=O)c2ccc3c(c2)oc(=O)n3C)c1C	4	-3	-35	-8%	-18%
CCCn1c(C)cc(/C=C(\C#N)C(=O)OCC(=O)N(CC)c2c(N)n(Cc3ccccc3)c(=O)[nH]c2=O)c1C	nt	nt	-11	nt	nt
COc1ccc(/C=C/C(=O)Nc2ccc3c(c2)CCC3)cc1OC	9	13	-32	-10%	11%
Cc1ccc2nc(N/N=C/c3ccccc3F)nc(-c3ccccc3)c2c1	9	-3	?	?	-28%
Cc1ccc(SC[C@H](Cc2ccccc2)N2CCN(C)CCC2=O)cc1	9	9	-20	?	12µM*
CC1CCCN(c2ccc(C(=O)NCC3CCCO3)cn2)C1 (centres undefined)	52	25*	-10	-5%	53%
COc1ccc(C=O)cc1OC1C=CCCC1 (centres undefined)	-15	8	46	?	16%
O=C(NCc1ccco1)c1cc(S(=O)(=O)N2CCCc3ccccc32)ccc1Cl	-5	8	-67*	-18%	nt
